In the library only some 28% were active in any assay of this set; here they are far more common.
D1 mod: D1 dopamine receptor (human) allosteric modulation. P21728. HEK293 D1, CRE-luciferase, dopamine EC30 potentiation; actives deviate in either direction. B-score at 10 µM. 58,000 compounds, 5.9% hits;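 active = luminescence count or its row- and column-corrected plate score outside the 99.7% band of the plate's sample wells, on either side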
CYP2C9 inhib: inhibitors of human CYP2C9 | P11712 | CYP2C9 Supersomes, luciferin-H conversion, luminescence | inhibition, % at 5 µM | 96,000 compounds, 20% hits;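 active = blocking of liver enzyme CYP2C9 beyond about 50% at 5 µM, limit read from the data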
hDAT+cocaine: modulates human dopamine transporter uptake under cocaine; Q01959; LLC-PK1 hDAT cells, [14C]-dopamine uptake with cocaine IC80; actives deviate in either direction; B-score at 10 µM; 110,000 compounds, 1.3% hits;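 active = Z score or B-score, a plate-position-corrected score, falls beyond the plate's 99.7% confidence bounds, in either direction; inactive = both scores lie inside the 99.7% bounds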;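 also: scored against the spread of the other compound wells on the same plate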
Target sequence (Q01959 whole entry, looked up): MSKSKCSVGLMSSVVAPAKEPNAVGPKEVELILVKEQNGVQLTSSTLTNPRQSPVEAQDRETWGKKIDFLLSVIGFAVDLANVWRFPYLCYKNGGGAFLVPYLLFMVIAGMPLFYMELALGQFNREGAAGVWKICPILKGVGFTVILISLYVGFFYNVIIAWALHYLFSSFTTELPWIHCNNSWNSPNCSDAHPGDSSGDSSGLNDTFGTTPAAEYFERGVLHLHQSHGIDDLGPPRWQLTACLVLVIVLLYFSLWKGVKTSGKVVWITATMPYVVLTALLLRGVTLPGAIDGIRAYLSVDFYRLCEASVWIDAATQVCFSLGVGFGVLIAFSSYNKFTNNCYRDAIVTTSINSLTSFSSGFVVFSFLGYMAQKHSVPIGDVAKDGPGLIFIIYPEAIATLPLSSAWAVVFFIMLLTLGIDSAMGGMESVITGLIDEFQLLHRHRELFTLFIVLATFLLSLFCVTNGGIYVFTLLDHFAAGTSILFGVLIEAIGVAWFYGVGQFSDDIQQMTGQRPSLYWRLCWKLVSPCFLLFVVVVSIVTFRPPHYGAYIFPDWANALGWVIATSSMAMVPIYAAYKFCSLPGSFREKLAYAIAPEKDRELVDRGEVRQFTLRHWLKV
CYP2C19 inhib: inhibitors of human CYP2C19 | CYP2C19 Supersomes, luciferin-H EGE luminescence, 30 min | inhibition, % at 5 µM | 96,000 compounds, 21% hits | AID 778;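 active = CYP2C19 inhibition above a set limit at 5 µM in the primary screen, cut at about 50% in these data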;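 also: plate controls were negative control wells for no effect and 2.5 mM tranylcypromine positive control for full effect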
CYP2C9 activ: increases human cytochrome P450 2C9 activity; recombinant CYP2C9, luciferin-H conversion, luminescence; hits give high values; factor 1 = untreated enzyme, 0 = blocked; activation factor at 5 µM; 96,000 compounds, 1.4% hits;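 active = activation factor of 2 or more for CYP2C9 at a 5 µM dose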;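 also: 0 = sulfaphenazole-blocked wells and 1 = vehicle-only wells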
CYP2C19 act: cytochrome P450 2C19 (human) activation; P33261; recombinant CYP2C19, luciferin-H EGE luminescence; hits give high values; 0 = fully inhibited enzyme, 1 = untreated enzyme; activation factor at 5 µM; 96,000 tested, under 10 active; AID 1025;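 active = activation factor of at least 2 at 5 µM in the primary screen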;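 also: 0 = wells with 2.5 mM tranylcypromine and 1 = vehicle-only wells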
The depositor's hits bear a star; · = no result shown.

SMILES	D1 mod	CYP2C9 inhib	hDAT+cocaine	CYP2C19 inhib	CYP2C9 activ	CYP2C19 act
Cc1ccc(S(=O)(=O)N2CCCCC2C(=O)N2CCN(c3ccccc3F)CC2)cc1 (stereo not given)	·	-121	-0.12	35	2.2*	0.6
C=CCn1c(NC(=O)c2ccc(C)cc2)c(C#N)sc1=N	1.7	-9	-0.31	-2	1.1	1
COc1cc(C(=O)N2CCC(n3cnc4cc(F)ccc43)CC2)cc(OC)c1OC	0.22	9	1.6	12	0.9	0.9
CCn1c(SCC(=O)Nc2ccccc2OC)nc2ccccc2c1=O	·	86*	0.32	61*	0.1	0.4
Cc1csc2nc(CNC(=O)C3CC=CCC3C(=O)O)cn12 (stereo not given)	-0.018	24	-0.99	11	0.8	0.9
CCOC(=O)c1c(C)[nH]c(N=Nc2ccccc2C)c1C	·	95*	-0.21	83*	0	0.2
CCSc1nnnn1-c1ccccc1	·	9	-0.99	32	0.9	0.7
O=C(c1ccccc1)N1CCN(C(=O)c2ccccc2Br)CC1	-1.1	31	-7.7*	56*	0.7	0.4
Cc1nc([N+](=O)[O-])c(Br)n1CC(=O)c1ccc(Cl)cc1	·	66*	0.091	27	0.3	0.7
COC(=O)C(C(=O)Nc1cc(C)on1)C1CCCCCC1 (stereo not given)	·	52*	-0.25	64*	0.5	0.4
O=C1CCCc2nc3nc4ccccc4n3cc21	·	-24	-0.26	-18	1.2	1.2
CC(=O)Oc1ccc(N(C(C)=O)S(=O)(=O)c2cccs2)c2ccccc12	·	49	1	88*	0.5	0.1
CS(=O)(=O)c1ccc2nc(NC(=O)Oc3ccccc3)sc2c1	-0.78	70*	-1.8	11	0.3	0.9
O=S(=O)(Nc1ccc(-n2cccc2)cc1)c1ccc(Cl)cc1Cl	·	100*	-1.6	100*	0	0
CCOC(=O)c1[nH]c(COC(=O)c2ccccc2NC(=O)c2ccco2)c(C(=O)OCC)c1C	0.25	88*	0.19	50	0.1	0.5
O=C(c1ccc2c(c1)OCO2)N(Cc1ccco1)C1(C(=O)NC2CCCCC2)CCCCC1	·	46	-0.23	59*	0.5	0.4
COc1ccc(OCCCCOc2ccccc2Cl)cc1	·	-13	0.58	-13	1.1	1.1
CCn1c(CSc2nc(C)cc(C)n2)nnc1SCC(=O)Nc1cccc2ccccc12	·	-39	-0.09	5	1.4	0.9
CON(c1nc(Cl)nc(N(C)C)n1)S(=O)(=O)c1ccccc1Cl	·	-24	0.54	69*	1.2	0.3
Cc1ccc(O)c(NC(=O)C2CC(c3c(F)cccc3Cl)=NO2)c1 (stereo not given)	·	-85	0.98	94*	1.9	0.1
CCc1cc2c(=O)c(-c3nc4ccccc4[nH]3)coc2c(CN2CCCC(C)C2)c1O (stereo not given)	-0.92	·	·	·	·	·
Cc1ccc(N2CC(C(=O)NCc3ccc4c(c3)OCO4)CC2=O)cc1C (stereo not given)	0.55	-124	0.41	8	2.2*	0.9
COC(=O)c1ccc(COc2cccc(OC)c2)o1	2.4	11	-0.9	47	0.9	0.5
COc1ccccc1N(CC(=O)Nc1ccccc1C)S(C)(=O)=O	·	·	-0.24	·	·	·
Cc1nn(C)c(C(=O)N2CCc3ccccc32)c1Cl	·	·	0.052	·	·	·
SMILES	D1 mod	CYP2C9 inhib	hDAT+cocaine	CYP2C19 inhib	CYP2C9 activ	CYP2C19 act
CSc1cc(C)n(-c2ccccc2)c(=S)c1C(C)=O	·	-2	0.2	14	1	0.9
CCCCOC(=O)C(C#N)c1nc2ccccc2nc1N1CCN(Cc2ccc3c(c2)OCO3)CC1 (stereo not given)	-2.2	92*	0.53	65*	0.1	0.3
Cc1ccc(NC(=O)CSc2nnc(C)n2-c2ccccc2)cc1	·	·	0.59	·	·	·
COC(=O)c1ccccc1NC(=O)C1CCN(C(=O)c2ccc(OC)cc2)CC1	·	30	-0.01	50*	0.7	0.5
O=C(Nc1cccc(N2CCCC2)c1)c1cccs1	1.3	12	0.91	-2	0.9	1
Cc1cc(C(=O)CSc2nnc(-c3ccccc3)o2)c(C)n1CC1COc2ccccc2O1 (stereo not given)	·	45	-0.38	88*	0.6	0.1
N#Cc1c(N)nc2c(c1N)CC(=O)N2c1ccc(Cl)cc1	·	30	-0.93	52*	0.7	0.5
CC(C)NC[C@H](O)COc1cccc2ccccc12	·	·	-0.28	·	·	·
O=C(NCCc1ccccc1)c1ccc([N+](=O)[O-])cc1	·	-16	·	48	1.2	0.5
Cc1sc2nc3n(c(=O)c2c1C)NC(=O)CC3	·	·	0.45	·	·	·
C#CCOCCOCCOCCNc1nc(N2CCN(C(=O)[C@H](CCCCN)n3cc([C@@H](N)C(C)CC)nn3)CC2)nc(N2CCN(C(=O)[C@H](CCCCN)n3cc([C@@H](N)CC(C)C)nn3)CC2)n1 (stereo not given in full)	·	·	1	·	·	·
CC(=O)c1c(OCC(=O)O)ccc2c(C)cc(=O)oc12	0.13	-21	-0.92	-24	1.2	1.2
Cc1cc(C)n(-c2nc3ccccc3c(=O)n2OC2CCCCC2)n1	0.057	52*	0.52	68*	0.5	0.3
O=P(O)(O)CCP(=O)(c1ccccc1)c1ccccc1	·	6	-2.5*	7	0.9	0.9
COCC(=O)Nc1nc2ccc(S(C)(=O)=O)cc2s1	-0.34	77*	0.71	63*	0.2	0.4
Cc1ccccc1NS(=O)(=O)c1cc(S(C)(=O)=O)ccc1Cl	0.54	37	0.012	28	0.6	0.7
CC1(C)CC2(CCO1)N1CC3(C)CN2CC(C)(C1)C3O (stereo not given)	-0.21	52*	-0.71	8	0.5	0.9
Cc1cc(C)c2c(CN3CCN(C/C=C/c4ccccc4)CC3)cc(=O)oc2c1	-0.38	69*	0.045	51*	0.3	0.5
Cc1cccc(C(=O)/C=C2/c3ccccc3CC(C)(C)N2C)c1	·	85*	-0.22	87*	0.1	0.1
c1ccc2c(c1)sc1nnnn12	-0.64	1	·	1	1	1
O=[N+]([O-])CC(=Nc1ccc(Cl)cc1)N/N=C\c1oc(O)c2ccccc12	·	28	·	-2	0.7	1
COc1ccc(-c2nnc(SCC(=O)Nc3cc(F)ccc3C)o2)cc1	0.41	-37	-0.5	54*	1.4	0.5
Cc1cc(NC(=O)CN2C(=O)NC(C)(c3ccccc3)C2=O)no1 (stereo not given)	·	48	-0.38	7	0.5	0.9
CN(C)S(=O)(=O)c1cccc2nsnc12	0.0027	12	-2*	16	0.9	0.8
C=C1CCN(c2ccc(C(=O)NCc3ccc(OC)cc3)cc2[N+](=O)[O-])CC1	·	·	-0.28	·	·	·
CCc1nc(C)cn1S(=O)(=O)c1cc(C)c(OC)cc1C	-1.5	-14	-1.6	62*	1.1	0.4
Cc1cc(C)cc(OCC(=O)NCCN2CCOCC2)c1	-0.45	-5	-0.095	13	1.1	0.9
CC(C)CCN(C(=O)Nc1ccccc1)C(C)c1cccs1 (stereo not given)	·	74*	0.075	17	0.3	0.8

Screening results from PubChem.
